Only some compounds are listed: those with a hit (about 2.4% of all), similar ones and a draw of the others.
D2 ag-1: D2 dopamine receptor (human) agonism | P14416 | HEK293 T-REx D2 cells, calcium flux agonist mode | activation, % at 2 µM | 340,000 tested, 0.53% active;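 active = activation over 3 SD above normal in the single-dose calcium agonist read, cut at about 30% in these data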; note: 0% is about no effect
Target sequence (P14416 whole entry, looked up): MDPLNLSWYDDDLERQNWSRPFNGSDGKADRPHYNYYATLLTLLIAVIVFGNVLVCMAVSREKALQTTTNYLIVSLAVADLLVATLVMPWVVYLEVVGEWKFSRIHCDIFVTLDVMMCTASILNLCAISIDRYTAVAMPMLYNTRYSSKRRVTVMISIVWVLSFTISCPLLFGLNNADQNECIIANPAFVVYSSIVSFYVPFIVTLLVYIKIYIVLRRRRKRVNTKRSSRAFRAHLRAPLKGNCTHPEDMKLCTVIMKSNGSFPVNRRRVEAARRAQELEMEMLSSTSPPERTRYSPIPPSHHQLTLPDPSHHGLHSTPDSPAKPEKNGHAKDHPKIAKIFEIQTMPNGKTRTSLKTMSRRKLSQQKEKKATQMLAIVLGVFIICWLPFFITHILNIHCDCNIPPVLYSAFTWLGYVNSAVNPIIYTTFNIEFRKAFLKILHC
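Agonism is scored from calcium flux in a force-coupled, inducible HEK293 cell line expressing D2, read kinetically for 180 s after compound addition against dopamine controls.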
D2 antag: D2 dopamine receptor (human) antagonism; P14416; HEK293 TREx D2 cells, calcium flux, dopamine EC80; inhibition, % at 10 µM; 340,000 tested, 2% active; AID 485344; in the data active = inhibition above about 30%; inactive = below that, where a call was filed; note: 0% is about no effect
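Cells plated overnight at 30 C with tetracycline; no-wash calcium dye, 30–90 min RT; 10 s baseline; compound pinned; 180 s read; EC80 dopamine added; another 180 s read.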
D2 PAM-1: positive allosteric modulators of human D2 dopamine receptor; DiscoveRx D2 beta-arrestin cells, luminescence, 90 min; 100% = 57 uM dopamine signal; potentiation, % (no concentration beside the values); 360,000 tested, 0.23% active; AID 624464; in the data active = potentiation above about 50%; inconclusive = mostly about 30% to 49%
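D2 cells co-treated with compound plus 50 nM dopamine (EC20) for 90 min at 37 deg C to detect potentiation. Beta-arrestin recruitment was read as enzyme-fragment luminescence after 1 h at ambient temperature. Full response was set by 57 uM dopamine.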
D2 ag-2: activates the human D2 dopamine receptor. DiscoveRx PathHunter D2 beta-arrestin, luminescence, 90 min; 100% = 57 uM dopamine signal. P14416. 360,000 tested, 0.084% active. activation, % (test concentration not listed); in the data active = activation above about 40%; inconclusive = between about 15% and that limit
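DiscoveRx PathHunter D2 beta-arrestin cells (2,100/well) attached overnight, then compound-stimulated 90 min at 37 C in HBSS/10 mM HEPES/0.1% Tween-20 buffer; beta-galactosidase complementation read by luminescence after 1 h at ambient temperature. Dopamine 57 uM final (EC100) as control.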
D2 PAM-2: positive allosteric modulators of human D2 dopamine receptor; P14416; HEK293 T-REx D2, calcium flux, EC20 dopamine potentiation; potentiation, % at 10 µM; 340,000 tested, 0.34% active; AID 485347;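 active = potentiation over 3 SD above the plate norm, cut at about 30% in these data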; note: 0% is about no effect
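Using a no-wash calcium dye in inducible, force-coupled HEK293 Trex cells expressing D2, we tracked fluorescence each second for 180 s after compound, then for 180 s after EC20 dopamine to detect augmented signalling.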
The depositor's hits bear a star; ? = inconclusive; / = no result shown.

SMILES	D2 ag-1	D2 antag	D2 PAM-1	D2 ag-2	D2 PAM-2
O=C(O)c1ccc(-n2nnnc2SCc2ccccc2F)cc1	1	37*	-8	1	-31
COc1ccc(Cl)cc1NC(=O)CSc1nc(-c2ccccc2)c2ccccc2n1	1	/	/	/	16
Cc1ccccc1C(=O)NC(CC(C)C)C(=O)N1CCN(c2ccccc2)CC1 (stereo unspecified)	0	-3	-9	0	31*
O=C(Cc1ccc(Cl)cc1)Nc1ccc(Br)cc1	0	44*	-26	1	-22
Cc1c(C)n(-c2ccccc2)c2ncnc(NCCN(C)C)c12	0	40*	-23	-6	-25
CCOc1ccccc1NC(=O)NCc1ccccc1	-1	42*	-11	-2	-21
O=C(CN1C(=O)C(c2ccc(F)cc2)=NC12CCCCCC2)Nc1ccc(F)c(Cl)c1	0	/	/	/	9
N/C(=N\OC(=O)c1ccc(F)cc1)c1cccc([N+](=O)[O-])c1	0	-1	65*	?	3
CCOc1ccc(OCCOCCN2CCCC2)cc1	1	-15	13	-2	9
Cc1ccc2cccc(NC(=O)c3cccc4c(Br)cccc34)c2n1	/	/	/	/	12
CC1CC(C)CN(C(=O)COC(=O)c2cccc([N+](=O)[O-])c2)C1 (stereo unspecified)	0	2	-7	-1	-1
Cc1cccc(NC(=O)c2sc3nc(-c4ccccc4)cn3c2C)c1C	-1	/	/	/	-15
COc1c(O)c(O)c2oc(-c3ccccc3)cc(=O)c2c1OC	0	-5	?	8	14
COc1ccc(/C=N/Nc2nc(-c3cccc(S(=O)(=O)N4CCCC4)c3)cs2)cc1OC	0	6	10	5	1
CCCCNC(=O)CSc1cc(=O)n(C)c2ccccc12	-1	35*	-6	-4	-3
CCOc1ccc(CCNC(=O)c2sc3ncccc3c2-n2cccc2)cc1OCC	0	/	/	/	0
Cc1ccc(CNC(=O)c2cc3c(s2)CS(=O)(=O)C3)cc1	-1	4	-7	1	2
COc1ccc(NS(=O)(=O)c2cc(Br)cc3c2N(C(C)=O)CC3)cc1	0	63*	-13	-18	-34
CN(C)CCOCCOc1ccc(Cl)cc1Br	0	19	-28	-5	-31
COc1ccc(Nc2cc(C(=O)NCCCN3CCN(c4ccc(OC)cc4)CC3)c3ccccc3n2)cc1	-2	/	/	/	-2
CC1CCN(CCCOc2ccc(Cl)cc2Br)CC1	0	34*	-29	-5	-26
CCOc1cc(C(=O)O/N=C(\N)c2ccc([N+](=O)[O-])cc2)cc(OCC)c1OCC	0	-4	76*	?	4
O=C(NCc1ccc(F)cc1)C1CCN(S(=O)(=O)c2cccc3nonc23)CC1	0	-7	-2	-2	32*
O=C(Nc1ccnn1C1CCN(C/C=C/c2ccccc2)CC1)c1ccccc1Cl	83*	80*	-14	?	-25
Cc1ccc(C(C)C)c(OCc2nn(CC(=O)c3ccc(Cl)cc3)c3[n+]2CCCCC3)c1	1	33*	-23	-12	-28
SMILES	D2 ag-1	D2 antag	D2 PAM-1	D2 ag-2	D2 PAM-2
O=C(COCc1cc(-c2ccc(F)cc2)on1)Nc1cc(F)ccc1F	/	/	/	/	-10
Cc1cccc(-n2nnc(C(=O)NCc3ccccn3)c2N)c1	0	31*	-7	1	-2
COc1ccc(C)cc1NC(=O)CSc1nc2ccccc2nc1N1CC(C)OC(C)C1 (stereo unspecified)	0	38*	-2	-1	-1
Cc1n[nH]c(C)c1CCC(=O)N/N=C/c1cccc([N+](=O)[O-])c1	3	46*	-6	-1	11
Cc1ccc(COc2coc(CN3CCN(C(=O)c4ccco4)CC3)cc2=O)cc1	24	-5	-12	3	9
Cn1nnnc1SCC(=O)N1CCCc2ccccc21	0	41*	-3	-3	-5
Cc1ccc(C2CCN(C(=S)Nc3cccc(C)c3)C2)cc1 (stereo unspecified)	-1	8	-12	-3	75*
Cc1cccc(NC2=NCC(=O)N2CCc2ccccc2)c1	2	37*	-17	-5	2
O=C(Nc1ccccc1N1CCOCC1)c1cccc(NS(=O)(=O)c2ccc(F)c(F)c2)c1	-1	48*	3	12	-18
COc1ccc(N(CC(=O)NCCSCc2ccc(C)cc2)S(=O)(=O)c2ccccc2)cc1	1	31*	-15	0	7
CCOc1ccccc1NC(=O)CN1C(=O)COc2ccc(S(=O)(=O)N3CCCCC3)cc21	0	/	/	/	3
COc1ccc(CCNC(=O)c2c(C)nn(-c3ccc(F)cc3)c2-n2cccc2)c(OC)c1OC	0	/	/	/	-5
Cc1ccc(S(=O)(=O)NCC(c2cccnc2)N2CCN(Cc3ccccc3)CC2)cc1 (stereo unspecified)	13	-8	-7	-1	-7
COc1cccc(-n2c(-c3ccco3)nc3nc4ccccc4nc32)c1	0	4	-2	-3	-13
COc1cc(NC(=O)CCCn2c(=O)oc3ccccc32)cc(OC)c1	/	/	-9	-1	/
CCn1c(NCc2ccccn2)nc2c1c(=O)n(C)c(=O)n2C	0	1	13	-1	63*
CCOc1ccccc1NC(=O)CSc1nncc2ccccc12	0	-26	-10	-1	35*
Cc1cccc(NC(=O)CSc2nc3c(oc4ccccc43)c(=O)n2-c2ccccc2)c1C	1	/	/	/	13
COc1ccc(S(=O)(=O)NCCS(=O)(=O)N2CCN(c3ccccc3)CC2)cc1C	/	/	/	/	26
CCN1CCN(C(c2cccc(Cl)c2)c2c(O)cc(C)n(CCOC)c2=O)CC1 (stereo unspecified)	0	/	/	/	8
COc1ccc(C)cc1NS(=O)(=O)c1c(C(=O)N2CCCCCC2)c(C)n(C)c1C	1	/	/	/	3
Cc1ccc(NC(=O)CN2CCN(c3ccccn3)CC2)c(Cl)c1	0	-16	-5	-6	2
Cc1cc(=O)oc2cc(OCC(=O)N3CCOCC3)ccc12	0	2	-9	-6	48*
O=C(CCSCCC(=O)NCc1ccccc1)NCc1ccccc1	1	11	10	-2	0
Cc1cccc(-c2nc(CSc3nc4c(c(=O)[nH]3)CCC4)c(C)o2)c1	0	43*	8	8	8
Cc1ccc(C(C)C)c(OCCNCc2ccccc2)c1	-2	67*	-5	11	-19

Source: PubChem
